Drawing on the supplement of paper PMC5919970, this text covers fractional viability for 67 compounds.

The structures appear in SMILES notation. Where a name gives a salt, the structure may show the parent alone. Over roughly 2,000 compounds, “fractional viability relative to vehicle” has its median near 0.92; the lowest 2% begin near 0.11. The list comes from a sample in which the lowest values are over-represented; it also holds similar structures and randomly drawn compounds.

For the test, the system named is TYKNU. Kind of test: fractional viability relative to vehicle; TYKNU is a high-grade serous ovarian cancer line; higher = less growth inhibition. The following applies: 72 h, genotype: OPA1 knockout (sgOPA1 #2). In short, it runs like this:
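Drug treatment lasted 72 h, with cells grown at 37 °C in 5% CO2 in RPMI 1640 supplemented with 10% FBS. Beforehand, TYKNU control cells or their lentiCRISPRv2 knockout derivatives had been seeded at 500 cells per well into drug-stamped 384-well plates carrying a ~2100-compound library at 2 or 10 μM, in duplicate. Viability came from Cell Titer Glo luminescence, with averaged duplicate treatment wells normalised to duplicate control wells in the same plate position.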

Consider `Cc1cc([N+](=O)[O-])ccc1NS(=O)(=O)c1cc(Cl)ccc1Cl`, for which the fractional viability turned out to be 0.656 (2uM) and 0.476 (10uM).
As to `O=C1c2ccccc2C(=O)c2c1ccc(O)c2O` [Alizarin], the fractional viability is, setting by setting: (2uM) 1.19; (10uM) 0.838.
Regarding `NC(=O)c1ccc(N(C(N)=O)c2c(F)cccc2F)nc1-c1ccc(F)cc1F`, the fractional viability amounted to 1.19 (2uM) and 1.05 (10uM).
`Cc1nc(-c2cccnc2)sc1C(=O)Nc1ccccc1-c1cn2c(CN3CCOCC3)csc2n1` returned a fractional viability (2uM) of 0.748 and a fractional viability (10uM) of 0.855.
The corresponding values for `CC(C)(C)c1ccc(S(=O)(=O)/C=C/C#N)cc1` are 0.357 and 0.0658.
The matching figures for `COc1cc(O)c(CC=C(C)C)c(O)c1C(=O)/C=C/c1ccc(O)cc1` [Xanthohumol]: 0.841 and 0.772.
As for `Nc1ncnc2c1C(=O)N(c1ccc([C@H]3CC[C@H](CC(=O)O)CC3)cc1)CCO2`, the fractional viability amounted to 0.723 (2uM) and 0.773 (10uM).
The matching figures for `CN(CC(=O)N(Cc1ccc(C2CCCCC2)cc1)c1ccc(C(=O)O)cc1)S(=O)(=O)c1c(F)c(F)c(F)c(F)c1F`: 0.662 and 0.0586.
The matching figures for `NC(=O)c1noc([C@H](CCCC2CCCCC2)CC(=O)NO)n1`: 1.1 and 0.853.
The matching figures for `O=C(O)CCC(=O)Nc1ccc(Br)cn1` [Bikinin]: 0.818 and 0.759.
`COc1cc2c(Oc3ccc4[nH]c(C)cc4c3F)ncnc2cc1OCCCN1CCCC1` [Cediranib (AZD2171)]: the fractional viability reads like this: (2uM) 1.1; (10uM) 0.181.
The matching figures for `Cc1c[nH]c(/C=C2\C(=O)Nc3ccccc32)c1CCC(=O)O`: 0.793 and 0.846.
The matching figures for `CC(C)C[C@@H]1NC(=O)[C@@H](C(C)C)NC(=O)[C@@H]2CCCN2C(=O)[C@@H](CC(=O)O)NC(=O)[C@@H](Cc2c[nH]c3ccccc23)NC1=O`: 0.722 and 0.866.
On to `COc1ccc(C2=N[C@H](c3ccc(Cl)cc3)[C@H](c3ccc(Cl)cc3)N2C(=O)N2CCNC(=O)C2)c(OC(C)C)c1` [Nutlin-3b], for which the fractional viability reads like this: (2uM) 0.806; (10uM) 0.737.
As for `CCS(=O)(=O)Nc1ccc2c(c1)/C(=C(/Nc1ccc(CN3CCCCC3)cc1)c1ccccc1)C(=O)N2` [Hesperadin], the fractional viability reads like this: (2uM) 0.544; (10uM) 0.113.
The corresponding values for `CN1CCC(COc2cnc(-c3cccc(Cn4nc(-c5cccc(C#N)c5)ccc4=O)c3)nc2)CC1` are 0.78 and 0.216.
The matching figures for `O=C(N/N=C/c1cc(O)c(O)cc1O)c1cc2ccccc2cc1O` [Dyngo-4a]: 1.04 and 1.16.
The matching figures for `Cc1cc(C(O)=C2C(=O)C(=O)N(CCCN3CCOCC3)C2c2ccncc2)ccc1OCc1ccccc1` (centres undefined): 0.973 and 0.814.
For the compound `CC(=O)Nc1ccccc1` [Acetanilide], the fractional viability runs as follows: (2uM) 0.946; (10uM) 0.905.
Take `CNc1cc(-c2cccc(Cl)c2Cl)nc(N)n1`: the fractional viability (2uM) came out at 0.476 and the fractional viability (10uM) came to 0.368.
Regarding `CCN(CC)CCCC(C)Nc1nc(C)cc(Nc2ccc3nc(C)cc(N)c3c2)n1` (centres undefined), the fractional viability came out at 0.891 (2uM) and 0.898 (10uM).
The matching figures for `c1ccc2c(CCNc3ccc(Nc4ccncc4)cc3)c[nH]c2c1`: 0.485 and 0.15.
Consider `O=C(c1ccc(OCCCc2c[nH]cn2)cc1)C1CC1` [Ciproxifan], for which the fractional viability amounted to 1.1 (2uM) and 0.986 (10uM).
The matching figures for `NC(CO)(CO)CO` [Trometamol]: 0.883 and 0.842.
In the case of `COc1ncc(-c2ccc3nccc(-c4ccnnc4)c3c2)cc1NS(=O)(=O)c1ccc(F)cc1F`, the fractional viability worked out at 0.354 (2uM) and 0.0636 (10uM).
Regarding `CC(C)C[C@H](NP(=O)(O)O[C@@H]1O[C@@H](C)[C@H](O)[C@@H](O)[C@H]1O)C(=O)N[C@@H](Cc1c[nH]c2ccccc12)C(=O)O` [Phosphoramidon Disodium Salt], the fractional viability (2uM) was 0.899 and the fractional viability (10uM) stood at 0.879.
Turning to `COc1ccc(-c2cnc3c(-c4cccc5ncccc45)cnn3c2)cc1`, the fractional viability is, setting by setting: (2uM) 1.15; (10uM) 1.2.
The matching figures for `COc1ccc2c(c1)CCC1C2CCC2(C)C(NCCCCCCN3C(=O)C=CC3=O)CCC12` (centres undefined): 0.747 and 0.738.
In the case of `CC(=O)c1cc([N+](=O)[O-])c(Sc2cccc(Cl)c2Cl)s1`, the fractional viability amounted to 0.895 (2uM) and 0.2 (10uM).
The matching figures for `CC(O)c1cc(C(=O)N[C@@H](C)Cn2ccc(-c3ccc(C#N)c(Cl)c3)n2)n[nH]1` (some centres undefined): 0.945 and 1.06.
Take `Cc1ccc(C(=O)Nc2ccc(CN3CCN(C)CC3)c(C(F)(F)F)c2)cc1C#Cc1cnc2cccnn12`: the fractional viability is, setting by setting: (2uM) 0.67; (10uM) 0.106.
As for `Cc1nc(N(C)C(=O)Cc2ccc(-c3ccccn3)cc2)sc1S(N)(=O)=O` [Pritelivir (BAY 57-1293)], the fractional viability runs as follows: (2uM) 0.924; (10uM) 0.791.
For `COc1cc2nc(N3CCN(C(=O)C4COc5ccccc5O4)CC3)nc(N)c2cc1OC` (centres undefined) [Doxazosin Mesylate], the fractional viability runs as follows: (2uM) 1.1; (10uM) 1.22.
The matching figures for `CCN1CCN(Cc2ccc(Nc3ncc(F)c(-c4cc(F)c5nc(C)n(C(C)C)c5c4)n3)nc2)CC1`: 0.602 and 0.0904.
The corresponding values for `O=C(NO)c1cccc(C(=O)NCCc2ccccc2)c1` are 0.926 and 0.933.
The matching figures for `CC1(C)S[C@@H]2[C@H](NC(=O)[C@H](NC(=O)N3CCN(S(C)(=O)=O)C3=O)c3ccccc3)C(=O)N2[C@H]1C(=O)O` [Mezlocillin Sodium]: 0.892 and 0.979.
Consider `Cc1cc(CS(=O)(=O)c2ccccc2)cc(OCc2ccc(CN3CCC[C@@H]3CO)cc2)c1`, for which the fractional viability is, setting by setting: (2uM) 0.843; (10uM) 0.875.
As for `CNC1CCC(N(Cc2cccc(-c3ccncc3)c2)C(=O)c2sc3ccccc3c2Cl)CC1` (centres undefined) [Smoothened Agonist (SAG) HCl], the fractional viability reads like this: (2uM) 0.918; (10uM) 0.259.
In the case of `O=C(Nc1cccc(Cl)c1)c1ccccn1`, the fractional viability is, setting by setting: (2uM) 1.19; (10uM) 1.02.
The corresponding values for `COc1cc2nc(N3CCCC3)nc(NCCCCCN3CCCC3)c2cc1OC` are 0.679 and 0.0949.
The matching figures for `CC(=O)c1cc([N+](=O)[O-])c(Sc2ccc(F)cc2F)s1`: 0.985 and 0.596.
For the compound `CCC[C@H](N[C@H]1CCc2cc(F)cc(F)c2C1)C(=O)Nc1cn(C(C)(C)CNCC(C)(C)C)cn1`, the fractional viability runs as follows: (2uM) 0.786; (10uM) 0.87.
For the compound `CC(C)C[C@@H](C=O)NC(=O)[C@H](CC(C)C)NC(=O)[C@H](CC(C)C)NC(=O)OCc1ccccc1`, the fractional viability (2uM) turned out to be 0.236 and the fractional viability (10uM) amounted to 0.144.
The corresponding values for `C#CC[C@H](c1nc2cc(Cl)ccc2c(=O)n1Nc1ccccc1)N(CCCN)C(=O)c1cccc(Cl)c1F` are 0.562 and 0.0443.
Turning to `COc1cc2nc(N3CCCN(C)CC3)nc(NC3CCN(Cc4ccccc4)CC3)c2cc1OC`, the fractional viability (2uM) stood at 0.506 and the fractional viability (10uM) worked out at 0.0546.
The corresponding values for `COc1cc2/c(=N/c3ccc(Br)cc3F)nc[nH]c2cc1OCC1CCN(C)CC1` [Vandetanib (ZD6474)] are 1.31 and 0.638.
`Nc1cccc2c1C(=O)N(C1CCC(=O)NC1=O)C2=O` (stereo not drawn) [Pomalidomide] had a fractional viability (2uM) of 1.18 and a fractional viability (10uM) of 1.05.
Take `CNC(=O)c1ccccc1Nc1nc(Nc2ccc(N3CCOCC3)cc2OC)ncc1Cl`: the fractional viability runs as follows: (2uM) 0.987; (10uM) 0.532.
The matching figures for `N[C@H]1CC[C@H](N[C@@H]2C[C@H]2c2ccccc2)CC1`: 0.794 and 0.89.
`Cn1c(=O)c(F)c(Nc2ccc(I)cc2F)c2c(=O)n(C[C@@H](O)CO)cnc21` yielded a fractional viability (2uM) of 0.516 and a fractional viability (10uM) of 0.403.
The compound `O=C(NCc1ccncc1)C12CC3CC(C1)CC(c1ccc(Cl)cc1)(C3)C2` gave a fractional viability (2uM) of 1.06 and a fractional viability (10uM) of 0.861.
The corresponding values for `Cc1ccc(CNc2ncnc3ccc(-c4ccc(CO)o4)cc23)o1` are 0.989 and 1.02.
As to `Cn1sc(=O)n(Cc2ccccc2)c1=O`, the fractional viability is, setting by setting: (2uM) 0.609; (10uM) 0.104.
Regarding `CC1(C)CC[C@]2(NC(=O)C(C)(F)F)CC[C@]3(C)[C@H](C(=O)C=C4[C@@]5(C)C=C(C#N)C(=O)C(C)(C)[C@@H]5CC[C@]43C)[C@@H]2C1` [Omaveloxolone (RTA-408)], the fractional viability runs as follows: (2uM) 0.166; (10uM) 0.0407.
The matching figures for `CC[C@H]1OC(=O)[C@H](C)[C@@H](O[C@H]2C[C@@](C)(OC)[C@@H](O)[C@H](C)O2)[C@H](C)[C@@H](O[C@@H]2O[C@H](C)C[C@H](N(C)C)[C@H]2O)[C@](C)(O)C[C@@H](C)C(=O)[C@H](C)[C@H]2OC(=O)O[C@@]21C` [Erythromycin Cyclocarbonate]: 0.834 and 0.883.
The corresponding values for `CCCC(=O)Nc1cccc(NC(=O)c2ccccc2Br)c1` are 1 and 1.07.
Turning to `C=CCc1ccc(O)c(-c2ccc(O)c(CC=C)c2)c1` [Honokiol], the fractional viability was 0.957 (2uM) and 1.01 (10uM).
On to `CN(C)Cc1cccc(N=C(c2ccccc2)c2c(O)[nH]c3cc(C(=O)N(C)C)ccc23)c1`, for which the fractional viability turned out to be 1.13 (2uM) and 0.78 (10uM).
With `O=C(CCCCCCC(=O)Nc1ccc([C@H]2O[C@@H](CSc3nc(-c4ccccc4)c(-c4ccccc4)o3)C[C@@H](c3ccc(CO)cc3)O2)cc1)NO` [Tubacin], the fractional viability was 1.06 (2uM) and 0.628 (10uM).
The corresponding values for `COCCOc1nc(-c2ccc(Cl)c(Cl)c2)n(-c2ccc(NC(=O)CCl)cc2)n1` [MI-2 (MALT1 inhibitor)] are 1 and 0.952.
The matching figures for `COc1cc(OC)c(C(=O)CCCN2CCCC2)c(OC)c1` [Buflomedil HCl]: 0.851 and 0.685.
With `CN(CCOc1ccc(NS(C)(=O)=O)cc1)CCc1ccc(NS(C)(=O)=O)cc1` [Dofetilide], the fractional viability (2uM) stood at 1.08 and the fractional viability (10uM) came to 0.78.
The matching figures for `CCOC(=O)[C@@H](N)Cc1ccc(-c2cc(O[C@H](c3ccc(Cl)cc3-n3ccc(C)n3)C(F)(F)F)nc(N)n2)cc1` [Telotristat Etiprate (LX 1606 Hippurate)]: 0.935 and 0.335.
The matching figures for `CCCCCCCc1ccc(CCc2cccc(O)c2C(=O)O)cc1`: 0.96 and 0.73.
The corresponding values for `Cc1cc(C)c(CNC(=O)c2cc(-c3ccc(N4CCN(C)CC4)nc3)cc3c2c(C)cn3C(C)C)c(=O)[nH]1` are 0.878 and 0.945.
Turning to `COc1ccc(CCC(=O)Nc2nc3ccc(Cl)cc3s2)cc1OC`, the fractional viability (2uM) was found to be 0.989 and the fractional viability (10uM) is 1.04.
The corresponding values for `CN(C)C(=S)NN=C(c1ccccn1)c1ccccn1` are 0.572 and 0.755.
